Our source for the Inhibition values is ChEMBL document CHEMBL1157539, “Thousands of chemical starting points for antimalarial lead identification” (Nature, 2010).

What all share (assay type): functional
For assay [1], the system named is Plasmodium falciparum. Kind of assay: GSK_TCMDC: Inhibition of Plasmodium falciparum 3D7 in whole red blood cells, using parasite LDH activity as an index of growth. Test compounds present at 2uM.
The test system of assay [2] is Plasmodium falciparum. The assay can be described thus: GSK_TCMDC: Inhibition of Plasmodium falciparum Dd2 in whole red blood cells, using parasite LDH activity as an index of growth. Test compounds present at 2uM.
The next assay has as its system HepG2. Kind of assay: GSK_TCMDC: Percent inhibition of human HepG2 cell line. Test compounds present at 10uM.

SMILES strings stand for the structures.

By Inhibition is commonly meant the drop in the measured response relative to a control, in per cent. A higher Inhibition goes with strong suppression. `Cc1cccc2nc(-c3ccc(-c4cccc(CNCCNC(=O)c5ccnn5C)c4)cc3)[nH]c12.O=C(O)C(F)(F)F`: the figures for the Inhibition in the assay with Plasmodium falciparum [1], with Plasmodium falciparum [2] and with HepG2 were 100%, 92% and 17%, respectively.
Regarding `COc1cc2c(=O)c(Cc3ccc(Cl)cc3)c(C)[nH]c2cc1F`, the Inhibition was 85% with Plasmodium falciparum [1], 28% in the assay on Plasmodium falciparum [2] and 13% in the assay on HepG2.
For `COc1ccc(C(=O)NC(c2ccc(Cl)cc2Cl)c2cc(Cl)c3cccnc3c2O)cc1` (stereo unspecified), in that order: 84%, 48% and 46%.
For `COc1c(C2CCN(CCCCNC(=O)c3ccc(-c4ccc(NC(=O)C(F)(F)F)cc4)cc3)CC2)ccc2c1CCCC2`, in that order: 86%, 33% and 95%.
Regarding `CN1CCN(c2cccc(-c3nnc(-c4ccc(OCC(=O)NCc5ccc(C(F)(F)F)cc5)c([N+](=O)[O-])c4)o3)c2)CC1`, the Inhibition in the assay on Plasmodium falciparum [1] amounted to 90%; with Plasmodium falciparum [2], 44%; with HepG2, 35%.
For `Cc1ccc(-n2c(Sc3ncnc4sccc34)nnc2N2CCCC2)cc1`, in that order: 99%, 100% and 0%.
In the case of `O=c1c2ccccc2[nH]c2cc(Cl)ccc12`, the Inhibition was 95% in the assay on Plasmodium falciparum [1], 86% with Plasmodium falciparum [2] and 24% in the assay on HepG2.
Consider `O=C(NNC(=O)c1ccc(CCN2CCC(c3nc(COCC(F)(F)F)c(-c4ccc(F)cc4)o3)CC2)cc1)Nc1ccc(Oc2ccccc2)cc1`, for which the Inhibition in the assay with Plasmodium falciparum [1] was determined as 100%; with Plasmodium falciparum [2], 89%; in the assay with HepG2, 38%.
For `C[C@@H](CNc1ccnc(Nc2ccc3[nH]c(=O)[nH]c3c2)n1)c1ccccc1`, in that order: 100%, 1% and 42%.
The corresponding values for `COc1ccc2nccc([C@@H](O)CN3CCC(NC(=O)c4ccc5nc(-n6cccc6)sc5c4)CC3)c2c1` are 90%, 40% and 26%.
On to `Br.Oc1ccc(CCNCCCCCCNCCc2ccc(-c3ccccc3)cc2)cc1O`, for which the Inhibition in the assay with Plasmodium falciparum [1] is on record as 100%; with Plasmodium falciparum [2] it was 8%; with HepG2, 72%.
As for `Nc1ccnc(N2CCC(CCOc3ccnc4cc(Cl)ccc34)CC2)c1.O=C(O)C(F)(F)F`, the values for the Inhibition in the assay with Plasmodium falciparum [1], in the assay on Plasmodium falciparum [2] and in the assay with HepG2 were 100%, 99% and 34%, respectively.
For the compound `Cc1cc(Br)cnc1CCCCNC1=NC(=O)CN1C`, the Inhibition with Plasmodium falciparum [1] stood at 95%; with Plasmodium falciparum [2], 26%; with HepG2 it was 63%.
For `O=C(/C=C/c1ccc(Cl)c(Cl)c1)N1CCC(CCN2CCC(c3nc4cc(O)ccc4[nH]3)CC2)CC1`, the Inhibition in the assay with Plasmodium falciparum [1] is on record as 100%; with Plasmodium falciparum [2], 60%; in the assay on HepG2, 42%.
As for `Cc1cc(N(C)CCCN2CCCCC2)nc(Nc2ccc(Cl)cc2)n1.Cl`, the Inhibition in the assay with Plasmodium falciparum [1] is listed as 100%; with Plasmodium falciparum [2] it was 82%; in the assay with HepG2 it was 7%.
The corresponding values for `Cc1csc(NC(=O)c2cn(-c3ccccc3)nc2-c2cccs2)n1` are 95%, 12% and 0%.
For `CCCN(CCC)c1nn2c(=O)c(C(=O)N3CCN(Cc4ccccc4)CC3)cnc2s1`, in that order: 84%, 89% and 0%.
For `CCCN(CCC)S(=O)(=O)c1ccc(C(=O)Nc2nc3ccc(-c4cc(=O)[nH]c(Nc5ccccc5Cl)n4)cc3[nH]2)cc1`, in that order: 100%, 98% and 1%.
For the compound `CCCCSc1ccc2nc(-c3c[nH]c4ccc(C#N)cc34)cn2c1`, the Inhibition came out at 94% in the assay on Plasmodium falciparum [1], 37% in the assay on Plasmodium falciparum [2] and 3% with HepG2.
For `O=C(/C=C/c1ccc(Cl)c(Cl)c1)N1CCC(CN2CCC(Cc3cc4ccccc4[nH]3)CC2)CC1`, in that order: 96%, 56% and 49%.
For `CC(C)(C)c1nn(-c2ccccc2)c2[nH]c(=O)c(CNCc3ccccc3)cc12`, in that order: 90%, 91% and 5%.
On to `O=C(O)c1cccc2c(-c3ccncc3)cccc12`, for which the Inhibition in the assay with Plasmodium falciparum [1] is given as 97%; in the assay on Plasmodium falciparum [2] it was 1%; in the assay on HepG2, 29%.
The corresponding values for `O=C(Nc1cccc(-c2nn3ccccc3c2-c2ccnc(Nc3ccc(Cc4ccncc4)cc3)n2)c1)c1c(F)cccc1F` are 97%, 97% and 43%.
With `Br.N=C1N=C(N)NC2(CCCCC2)N1OCCCOc1cc(Cl)c(Cl)cc1Cl`, the Inhibition with Plasmodium falciparum [1] is on record as 94%; with Plasmodium falciparum [2], 98%; in the assay with HepG2 it was 62%.
The corresponding values for `Cc1cnc(Nc2cccc(CCN3CCOCC3)c2)nc1NC(C)C.Cl` are 97%, 76% and 53%.
As for `COc1cc(Cc2cnc(N)nc2N)cc(OCCNC(=O)OCc2ccccc2)c1OC`, the Inhibition worked out at 93% with Plasmodium falciparum [1], 0% with Plasmodium falciparum [2] and 6% with HepG2.
The corresponding values for `COc1ccc2nc(C)cc(N/N=C/c3ccc([N+](=O)[O-])o3)c2c1` are 100%, 100% and 18%.
For `CN(C)Cc1ccc(-c2cccc(NC(=O)c3cccc(Cl)c3)c2)cc1.O=C(O)C(F)(F)F`, in that order: 96%, 12% and 18%.
The corresponding values for `CC1(C)C(=O)Nc2ccccc2N1C(=O)CN1CCN(c2ccccc2O)CC1` are 92%, 72% and 7%.
As to `Cc1nc(NCc2ccccc2)cc(NCC(O)c2ccc(O)cc2)n1` (stereo unspecified), the values for the Inhibition in the assay with Plasmodium falciparum [1], in the assay with Plasmodium falciparum [2] and in the assay on HepG2 were 85%, 10% and 5%, respectively.
For `Cn1nccc1C(=O)NCCNCc1cccc(-c2ccc(-c3nc4ccccc4[nH]3)cc2)c1.O=C(O)C(F)(F)F`, in that order: 100%, 98% and 19%.
In the case of `CC(NC(=O)c1ccc(O)c(-c2ccc(Cl)c(Cl)c2)c1)C(=O)NCCN1CCCCC1` (stereo unspecified), the Inhibition in the assay on Plasmodium falciparum [1] is recorded as 97%; in the assay with Plasmodium falciparum [2], 3%; with HepG2, 0%.
